# Sampled rows, rich in hits. Any-hit rate of the full collection: about 3.5%.
# Pf apPOL block: Pf-apPOL DNA polymerase inhibition; Recombinant Pf-apPOL, molecular beacon fluorescence, 1.5 h; inhibition, % at 10 µM; 0.25% of 210,000 active
# mHTT CaM bind: mHTT-calmodulin interaction abrogation; AlphaScreen His-mHTT/GST-CaM binding, luminescence; inhibition, % at 15 µM; 3.6% of 190,000 active; AID 1671202;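 note: 0% = both proteins with DMSO and 100% = one protein alone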
# An asterisk follows results filed as active; · = not tested or not shown; ! = repeats disagree. Cut-off read from the data, not from the text of the source: active = inhibition above about 50%; inactive = the rest.
SMILES,Pf apPOL block,mHTT CaM bind
COc1ccc(-c2nc3ccccn3c2NC(=O)C2CCCCC2)cc1OC,-5.1,59.4*
c1cnc(NC2CCCC2)cn1,-8.5,-4.1
O=c1c2cccc3c2c(nn1Cc1ccccc1Cl)-c1ccccc1-3,-2.7,-14.0
CC(=O)Nc1nc(C)c(-c2csc(Nc3ccc(C(=O)O)cc3)n2)s1,-7.2,4.8
CSCCC(C)(O)CNC(=O)c1cccc(Br)c1 (configuration not stated),-4.2,-0.7
CC1=Nc2cc(C(=O)NCCN3CCOCC3)ccc2Sc2ccc(Cl)cc21,-19.7,39.0
Fc1ccc(C2Oc3ccc(Cl)cc3C3CC(c4ccco4)=NN32)cc1F (configuration not stated),-17.3,82.0*
Cc1nc(CC(=O)Nc2ccc(F)cc2C)cs1,-0.2,-1.0
CC(C(=O)Nc1nc2ccccc2s1)N1C(=O)c2ccccc2C1=O (configuration not stated),6.5,9.3
CCN1CCCC1CNC(=O)c1cnn2c3c(cnc12)CCCCCC3 (configuration not stated),-0.4,2.8
COc1cc(NS(=O)(=O)c2ccc3[nH]c4c(c3c2)CCCC4)cc(OC)c1OC,-3.8,82.8*
O=C1CC(c2cccs2)CC2=C1C(c1ccc(F)cc1)Nc1ccccc1N2 (configuration not stated),-19.1,18.0
Cc1ccc(C2NC(C(=O)O)CS2)cc1[N+](=O)[O-] (configuration not stated),-5.2,-3.0
CCn1cc2c3c(cccc31)CN(C(=O)COc1ccccc1)CC2,-8.2,75.5*
O=C(O)COc1ccc2c(c1)OC(=Cc1cccc(Br)c1)C2=O,15.4,-3.3
O=C(CN(c1ccc(Cl)c(C(F)(F)F)c1)S(=O)(=O)c1ccccc1)Nc1cccnc1,7.4,35.0
COc1cc(/C=C2\C(C)=C([N+](=O)[O-])CS2(=O)=O)ccc1O,-1.2,86.7*
COc1ccc(C(=O)CC(=O)c2ccccc2)cc1,4.0,42.2
CC1=CC(=NS(=O)(=O)c2ccc(Br)cc2)C=C(C)C1=O,-4.7,52.0*
CCCN1C(=O)Cc2ccccc2C1C(=O)NCc1cc(F)cc(F)c1 (configuration not stated),-3.4,-7.8
CCCn1c(N2CCC(C(=O)N3CCCCC3)CC2)nc2ccccc21,-7.3,-1.4
c1cc2c3c(cccc3c1)NC1(CCCCCC1)N2,·,52.5*
COc1ccc(C=C2Oc3cc(OCC(=O)OC(C)C)ccc3C2=O)cc1,-4.4,-13.4
CCOc1ccc2noc3c2c1C(=O)c1ccccc1-3,-4.5,11.0
CCCn1cc(C2=CCN(C(=O)NCc3ccccc3)CC2)c2cccnc21,-5.9,32.1
SMILES,Pf apPOL block,mHTT CaM bind
CCOCC(=O)N1CCC(O)(c2ccccc2)C(N2CCCC2)C1 (configuration not stated),2.8,7.6
Cc1ccccc1NC(=O)CN1C(=O)C(c2ccc(F)cc2)=NC12CCCCC2,-1.3,50.1*
CCc1cc2c(=O)c(-c3nc4ccccc4n3C)c(C(F)(F)F)oc2cc1O,-0.8,97.0*
O=C(NCc1ccccn1)C(=O)Nc1cccc(C(F)(F)F)c1,-4.1,-2.0
O=[N+]([O-])c1cc2c(cc1C=Nc1ccc(I)cc1)OCO2,-1.8,64.0*
Cc1nn(C)c(C)c1CCC(=O)NCCOc1ccc(F)cc1,-5.4,-9.3
COc1ccc(OC)c(S(=O)(=O)n2nnc3ccccc32)c1,-4.4,100.0*
OCC(CO)(CO)NCC(O)Cn1c2ccc(Cl)cc2c2cc(Cl)ccc21 (configuration not stated),1.2,67.9*
COc1nccnc1N1CCC(NC(=O)c2cccnc2)C1 (configuration not stated),2.1,1.7
Cc1ccc(C(c2ccc(C)o2)c2cccc([N+](=O)[O-])c2O)o1,-7.8,79.0*
Cc1ccc(-c2nc(C(=O)NCc3ccc(F)cc3)cs2)n1C,-4.9,85.0*
COc1cccc(CNC(=O)C2(C)CCCN(C(=O)c3ccccc3Cl)C2)c1 (configuration not stated),-3.2,2.5
CCN1c2cc(C)ccc2-n2cccc2C12CCN(C(=O)Nc1ccc(C)cc1)CC2,-5.5,44.3
Cc1ccc(CNc2ccc3c(c2)OCO3)cc1,0.5,100.5*
COc1ccc(-c2nc3cc(C)ccn3c2NC(=O)C(C)C)cc1OC,3.8,16.9
COc1ccc(C)c2c1NC(c1ccc(Br)cc1)C1CC=CC21 (configuration not stated),-7.0,72.0*
O=C1c2ccccc2C(=O)c2cc(S(=O)(=O)Nc3ccccc3F)ccc21,-2.2,26.0
O=C(O)C1CSC(c2ccc([N+](=O)[O-])s2)N1 (configuration not stated),-2.3,56.0*
O=C(C1CC1)N1CCc2sc(S(=O)(=O)NCc3ccccc3Cl)cc2C1,-0.5,-1.1
COc1cc(CN2CCc3nc(Nc4ccc(F)cc4)ncc3C2)ccc1OC(C)C,-4.7,95.5*

# Screening results as filed in PubChem.
